9 compounds from PubChem BioAssay (NCI) can be followed below.

Structures are written as SMILES. About 83,000 compounds went through this panel and 20% of them were active in at least one assay; those are over-represented in the sample as a whole.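 Interpretation: 100, growth as untreated; towards 0, rising growth inhibition; 0, no net growth; 0 to -100, cell death. Compounds scoring below 10 were considered active.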 A number with no mark means an inactive call. Activity calls are given as the source filed them.

Some test systems named below: RPMI-8226 leukemia; OVCAR-8 ovarian; OVCAR-5 ovarian; OVCAR-4 ovarian; SK-OV-3 ovarian; IGROV1 ovarian; OVCAR-3 ovarian; HS 578T breast; NCI/ADR-RES ovarian; T-47D breast; BT-549 breast; MDA-MB-435 melanoma; SW-620 colon; MCF7 breast; HCT-116 colon; HCC-2998 colon; KM12 colon; MDA-MB-468 breast; SR leukemia.
Common to all, as to test: NCI-60 one-dose screen, 48 h (100 = growth as untreated, 0 = no growth, -100 = all killed)
What all share (settings): 10 µM unless noted

Regarding `COCOc1ccc2c(=O)c(C)c(C(=O)N[C@@H](Cc3ccccc3)C(O)C(=O)NCCc3ccc(OC)cc3)oc2c1` (stereo not given in full), the growth in the test with RPMI-8226 leukemia was 100%; with OVCAR-8 ovarian, 107%; in the test on OVCAR-5 ovarian, 116%; with OVCAR-4 ovarian, 122%; in the test with SK-OV-3 ovarian, 113%; in the test on IGROV1 ovarian, 122%. Moreover, the growth in the test with OVCAR-3 ovarian was 120%; with HS 578T breast it was 104%; with NCI/ADR-RES ovarian, 107%; with T-47D breast, 97.1%; in the test on BT-549 breast it was 122%; in the test on MDA-MB-435 melanoma, 115%. Besides, the growth in the test on SW-620 colon was 114%; with MCF7 breast, 103%; with HCT-116 colon, 104%; in the test with HCC-2998 colon it was 125%; with KM12 colon, 108%; in the test on MDA-MB-468 breast it was 95.2%.

As for `COc1ccc(-c2nnc3ccc(N/N=C/c4ccc(C)cc4)nn23)cc1`, the growth was 94% with RPMI-8226 leukemia; 41.4% in the test with OVCAR-8 ovarian; 115% with OVCAR-5 ovarian; 36.9% with OVCAR-4 ovarian; 79.8% with SK-OV-3 ovarian; 100% in the test on IGROV1 ovarian. Moreover, the growth is 15.6% in the test with OVCAR-3 ovarian; 29.1% in the test with HS 578T breast; 25.8% with NCI/ADR-RES ovarian; 76% in the test on T-47D breast; 64.7% with MDA-MB-435 melanoma; 92.1% in the test on SW-620 colon. For the same compound, the growth is 57.2% in the test with MCF7 breast; 78.8% in the test on HCT-116 colon; 79.1% in the test with HCC-2998 colon; 68.1% in the test with KM12 colon; 89.4% in the test with MDA-MB-468 breast.

As for `COc1ccc(C(=O)/C=C/c2ccccc2Cl)cc1S(N)(=O)=O`, the growth is 120% in the test on RPMI-8226 leukemia; 110% with OVCAR-8 ovarian; 99.3% in the test on OVCAR-5 ovarian; 118% in the test on OVCAR-4 ovarian; 110% in the test with SK-OV-3 ovarian; 101% in the test on IGROV1 ovarian. Further, the growth in the test with OVCAR-3 ovarian was 90.7%; in the test with HS 578T breast, 107%; with NCI/ADR-RES ovarian, 104%; in the test with T-47D breast it was 106%; in the test with MDA-MB-435 melanoma, 117%; in the test with SW-620 colon, 107%. Further, the growth was 96.2% in the test with MCF7 breast; 106% with HCT-116 colon; 114% with HCC-2998 colon; 111% in the test on KM12 colon; 109% in the test on MDA-MB-468 breast.

`COCOc1cc2oc(C(=O)N[C@@H](Cc3ccccc3)C(O)C(=O)NCc3ccccc3)c(C)c(=O)c2cc1OCOC` (stereo not given in full): the growth in the test on RPMI-8226 leukemia was 99.3%; in the test with OVCAR-8 ovarian it was 22.2%; in the test on OVCAR-5 ovarian it was 91.8%; in the test with OVCAR-4 ovarian, 43.9%; in the test with SK-OV-3 ovarian, 33.4%; with IGROV1 ovarian, 101%. For the same compound, the growth with OVCAR-3 ovarian was 99%; with HS 578T breast it was 71.4%; with NCI/ADR-RES ovarian, 98.5%; with T-47D breast, 98%; in the test with BT-549 breast it was 95.9%; with MDA-MB-435 melanoma, 38.9%. Further, the growth was 103% with SW-620 colon; 67.5% in the test on MCF7 breast; -15.3% (active) with HCT-116 colon; 114% in the test with HCC-2998 colon; 64.8% with KM12 colon; 79.9% in the test on MDA-MB-468 breast.

As to `CC12CC[C@@H]3[C@]4(C)COC(c5cn[nH]c5-c5cccc(Cl)c5)O[C@@H]4CC[C@@]3(C)[C@@H]1CC(C1=CCOC1=O)O2` (stereo not given in full), the growth with SR leukemia was 29.7%; in the test with RPMI-8226 leukemia, 13.8%; in the test with OVCAR-8 ovarian it was 38.7%; in the test with OVCAR-4 ovarian, 29.1%; with SK-OV-3 ovarian, 62.4%; in the test on OVCAR-3 ovarian, 44.5%. Also, the growth with HS 578T breast is 46.8%; in the test with NCI/ADR-RES ovarian, 31.1%; in the test on T-47D breast, 17.7%; in the test with BT-549 breast it was 0.371% (active); in the test with MDA-MB-435 melanoma, 44.1%; in the test with SW-620 colon it was 50.6%. The growth is 19.1% with HCT-116 colon, 40.7% in the test on HCC-2998 colon, 17.9% in the test on KM12 colon and 7.22% (active) with MDA-MB-468 breast.

In the case of `Cc1cc2nc3c4ccccc4n(CC4=NCCN4)c3nc2cc1C`, the growth was 0.0191% (active) with SR leukemia; -21.1% (active) in the test with OVCAR-8 ovarian; -76.9% (active) with OVCAR-5 ovarian; -0.803% (active) with OVCAR-4 ovarian; 15.6% in the test with SK-OV-3 ovarian; 16.1% with IGROV1 ovarian. Moreover, the growth in the test with OVCAR-3 ovarian was 55.2%; in the test on HS 578T breast, 76.4%; with NCI/ADR-RES ovarian, 18.6%; with T-47D breast, 15.4%; in the test with BT-549 breast, 4.52% (active); in the test on MDA-MB-435 melanoma, -86.6% (active). Also, the growth is -40.2% (active) in the test on SW-620 colon; -90.5% (active) in the test with MCF7 breast; -92.8% (active) in the test on HCT-116 colon; -46.6% (active) in the test with HCC-2998 colon; 43% in the test with KM12 colon; -57.3% (active) with MDA-MB-468 breast.

On to `O=C1C(=Nc2ccc(F)c(Cl)c2)c2cccc3cccc1c23`, for which the growth in the test with RPMI-8226 leukemia is 8.45% (active); with OVCAR-8 ovarian, 3.58% (active); in the test on OVCAR-5 ovarian, 94.7%; with OVCAR-4 ovarian, 86.1%; in the test with SK-OV-3 ovarian, 87.4%; in the test on IGROV1 ovarian, 66.4%. Also, the growth was 25.3% in the test on OVCAR-3 ovarian; 89.9% in the test on HS 578T breast; 84.1% in the test on NCI/ADR-RES ovarian; 45.3% in the test on T-47D breast; -42% (active) with MDA-MB-435 melanoma; 35.8% in the test with SW-620 colon. Further, the growth with MCF7 breast was 16.1%; in the test on HCT-116 colon, 19%; in the test with HCC-2998 colon it was 108%; with KM12 colon, 55%; with MDA-MB-468 breast, 88.4%.

For `N#Cc1c(NCc2ccccc2)n[nH]c1Nc1ccccc1`, the growth is 37.3% with RPMI-8226 leukemia; 61.1% with OVCAR-8 ovarian; 84.4% with OVCAR-5 ovarian; 52.9% with OVCAR-4 ovarian; 68% with SK-OV-3 ovarian; 89.6% with IGROV1 ovarian. The growth in the test on OVCAR-3 ovarian was 66.8%; in the test on HS 578T breast, 84.6%; in the test with NCI/ADR-RES ovarian, 59.9%; with T-47D breast it was 17.2%; in the test with MDA-MB-435 melanoma, 56.6%; in the test with SW-620 colon, 62.7%. Also, the growth in the test with MCF7 breast is 41.6%; in the test on HCT-116 colon it was 33.1%; in the test with HCC-2998 colon, 99.7%; in the test on KM12 colon, 55.7%.

Consider `COc1ccc(NC(=O)Cn2c3c(sc2=O)[C@H]2[C@@H](O)[C@@H](O)[C@H](O)[C@@H]2CS3)cc1`, for which the growth in the test with SR leukemia is 99.1%; in the test on OVCAR-8 ovarian it was 103%; in the test on OVCAR-5 ovarian, 105%; with OVCAR-4 ovarian, 106%; with SK-OV-3 ovarian it was 107%; with IGROV1 ovarian it was 104%. In addition, the growth was 109% with OVCAR-3 ovarian; 107% with HS 578T breast; 107% with NCI/ADR-RES ovarian; 100% in the test with T-47D breast; 110% with BT-549 breast; 101% in the test with MDA-MB-435 melanoma. Besides, the growth is 105% in the test with SW-620 colon; 93.8% in the test on MCF7 breast; 103% in the test on HCT-116 colon; 114% in the test with HCC-2998 colon; 102% with KM12 colon; 107% in the test with MDA-MB-468 breast.
